PubChem BioAssay AID1159580 (chemical genetic matrix, 2015)
Where “and” joins values, the source holds several entries; their conditions need not be identical. Equal values may be shown once. Hit rate of the full screen: of about 5,500 compounds, about 2,000 (36%) were called active. Inconclusive results (about 18%) are left out. Cut-off read from the data, not from the text of the source: active = normalized growth mostly below about 0.91 (no sharp cut-off); inconclusive = no clear call, values can overlap the other calls; inactive = mostly above about 0.92. The list shows a part of the results.

Assay: chemical genetic growth profiling, strain panel (AID 1159580);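 note: tested at 20 µM; growth read once vehicle control cultures reached saturation at 30 °C; 1 = growth at the plate median or of vehicle wells; lower values mean less growth of the strain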
Conditions: growth OD

Measured: normalized growth

CC(C)(C)NCC(O)c1cc(O)cc(O)c1 (stereo not drawn)
inactive: S. cerevisiae deletion strains, locus YKL009W, strain mrt4, hits give low values 0.961 | S. cerevisiae deletion strains, locus YKL068W, hits give low values 0.975 | S. cerevisiae deletion strains, locus YKL085W, strain MDH1 (second series), hits give low values 0.967 | S. cerevisiae deletion strains, locus YKL085W, strain MDH1, hits give low values 0.967 | S. cerevisiae deletion strains, locus YKL160W, strain elf1, hits give low values 0.934 | S. cerevisiae deletion strains, locus YKL190W, strain CNB1, hits give low values 0.994 | S. cerevisiae deletion strains, locus YKR001C, strain vps1, hits give low values 0.994 | S. cerevisiae deletion strains, locus YKR026C, strain gcn3, hits give low values 0.983 | S. cerevisiae deletion strains, locus YKR091W, strain srl3, hits give low values 0.978 | S. cerevisiae deletion strains, locus YLL001W, strain dnm1, hits give low values 1 | S. cerevisiae deletion strains, locus YLL026W, hits give low values 0.984 | S. cerevisiae deletion strains, locus YLL041C, strain sdh2, hits give low values 0.993 | S. cerevisiae deletion strains, locus YLR027C, strain aat2, hits give low values 0.987 | S. cerevisiae deletion strains, locus YLR039C, strain RIC1, hits give low values 0.978 | S. cerevisiae deletion strains, locus YLR058C, strain SHM2, hits give low values 0.987 | S. cerevisiae deletion strains, locus YLR102C, strain apc9, hits give low values 0.982 | S. cerevisiae deletion strains, locus YLR113W, strain HOG1, hits give low values 0.981 | S. cerevisiae deletion strains, locus YLR221C, strain rsa3, hits give low values 1.01 | S. cerevisiae deletion strains, locus YLR258W, strain gsy2, hits give low values 0.993 | S. cerevisiae deletion strains, locus YLR262C, strain YPT6 (second series), hits give low values 1 | S. cerevisiae deletion strains, locus YLR262C, strain YPT6, hits give low values 0.979 | S. cerevisiae deletion strains, locus YLR268W, strain sec22, hits give low values 0.951 | S. cerevisiae deletion strains, locus YLR320W, strain mms22, hits give low values 0.981 | S. cerevisiae deletion strains, locus YLR330W, strain CHS5, hits give low values 0.976 | S. cerevisiae deletion strains, locus YLR342W, strain FKS1 (second series), hits give low values 0.99 | S. cerevisiae deletion strains, locus YLR342W, strain FKS1, hits give low values 0.991 | S. cerevisiae deletion strains, locus YLR357W, strain rsc2, hits give low values 0.967 | S. cerevisiae deletion strains, locus YLR370C, strain arc18, hits give low values 0.975 | S. cerevisiae deletion strains, locus YLR371W, strain rom2, hits give low values 0.964 | S. cerevisiae deletion strains, locus YLR384C, strain iki3, hits give low values 0.988 | S. cerevisiae deletion strains, locus YLR418C, strain cdc73, hits give low values 0.996 | S. cerevisiae deletion strains, locus YML016C, strain PPZ1, hits give low values 0.992 | S. cerevisiae deletion strains, locus YML032C, strain rad52, hits give low values 0.99 | S. cerevisiae deletion strains, locus YML120C, strain ndi1, hits give low values 0.967 | S. cerevisiae deletion strains, locus YML124C, strain tub3, hits give low values 0.983 | S. cerevisiae deletion strains, locus YMR058W, strain fet3, hits give low values 1 | S. cerevisiae deletion strains, locus YMR078C, strain ctf18, hits give low values 0.976 | S. cerevisiae deletion strains, locus YMR125W, strain sto1, hits give low values 0.959 | S. cerevisiae deletion strains, locus YMR129W, hits give low values 0.969 | S. cerevisiae deletion strains, locus YMR205C, strain PFK2, hits give low values 0.984 | S. cerevisiae deletion strains, locus YMR223W, strain ubp8, hits give low values 1.02 | S. cerevisiae deletion strains, locus YMR231W, strain pep5, hits give low values 0.98 | S. cerevisiae deletion strains, locus YMR263W, strain SAP30, hits give low values 0.984 | S. cerevisiae deletion strains, locus YMR307W, strain GAS1, hits give low values 1.04 and 0.986 | S. cerevisiae deletion strains, locus YNL067W, strain RPL9B, hits give low values 0.985 | S. cerevisiae deletion strains, locus YNL071W, strain lat1, hits give low values 0.995 | S. cerevisiae deletion strains, locus YNL128W, strain TEP1, hits give low values 1.01 | S. cerevisiae deletion strains, locus YNL175C, strain NOP13, hits give low values 0.995 | S. cerevisiae deletion strains, locus YNL183C, strain NPR1, hits give low values 0.943 | S. cerevisiae deletion strains, locus YNL197C, strain WHI3, hits give low values 1 | S. cerevisiae deletion strains, locus YNL209W, strain ssb2, hits give low values 0.989 | S. cerevisiae deletion strains, locus YNL224C, strain SQS1, hits give low values 1.01 | S. cerevisiae deletion strains, locus YNL233W, strain BNI4, hits give low values 0.993 | S. cerevisiae deletion strains, locus YNL248C, strain rpa49, hits give low values 0.923 | S. cerevisiae deletion strains, locus YNL271C, strain bni1, hits give low values 0.985 | S. cerevisiae deletion strains, locus YNL298W, strain CLA4, hits give low values 0.979 | S. cerevisiae deletion strains, locus YNL307C, strain MCK1, hits give low values 0.975 | S. cerevisiae deletion strains, locus YNL322C, strain KRE1 (second series), hits give low values 0.953 | S. cerevisiae deletion strains, locus YNL322C, strain KRE1, hits give low values 0.979 | S. cerevisiae deletion strains, locus YNR049C, strain mso1, hits give low values 0.983 | S. cerevisiae deletion strains, locus YNR052C, strain pop2, hits give low values 0.983 | S. cerevisiae deletion strains, locus YOL006C, strain TOP1, hits give low values 1.06 | S. cerevisiae deletion strains, locus YOL012C, strain htz1 0.966 | S. cerevisiae deletion strains, locus YOL147C, strain pex11, hits give low values 0.969 | S. cerevisiae deletion strains, locus YOR001W, strain rrp6, hits give low values 1.01 | S. cerevisiae deletion strains, locus YOR061W, strain CKA2, hits give low values 1 | S. cerevisiae deletion strains, locus YOR069W, strain VPS5, hits give low values 0.986 | S. cerevisiae deletion strains, locus YOR070C, strain gyp1, hits give low values 0.986 | S. cerevisiae deletion strains, locus YOR080W, strain dia2, hits give low values 0.996 | S. cerevisiae deletion strains, locus YOR083W, strain WHI5 (second series), hits give low values 0.987 | S. cerevisiae deletion strains, locus YOR083W, strain WHI5, hits give low values 0.908 | S. cerevisiae deletion strains, locus YOR106W, strain vam3, hits give low values 0.933 | S. cerevisiae deletion strains, locus YOR136W, strain idh2, hits give low values 0.992 | S. cerevisiae deletion strains, locus YOR144C, strain elg1, hits give low values 0.989 | S. cerevisiae deletion strains, locus YOR184W, strain ser1, hits give low values 0.991 | S. cerevisiae deletion strains, locus YOR231W, strain MKK1, hits give low values 1.01 | S. cerevisiae deletion strains, locus YOR265W, strain rbl2, hits give low values 0.992 | S. cerevisiae deletion strains, locus YOR270C, strain vph1, hits give low values 0.932 | S. cerevisiae deletion strains, locus YOR290C, strain snf2, hits give low values 0.967 | S. cerevisiae deletion strains, locus YOR316C, strain cot1, hits give low values 0.982 | S. cerevisiae deletion strains, locus YPL051W, strain arl3, hits give low values 0.968 | S. cerevisiae deletion strains, locus YPL055C, strain LGE1, hits give low values 1.01 and 0.983 | S. cerevisiae deletion strains, locus YPL078C, strain atp4, hits give low values 0.944 | S. cerevisiae deletion strains, locus YPL106C, strain sse1, hits give low values 0.97 | S. cerevisiae deletion strains, locus YPL240C, strain hsp82, hits give low values 1.01 | S. cerevisiae deletion strains, locus YPL241C, strain CIN2, hits give low values 0.987 | S. cerevisiae deletion strains, locus YPL256C, strain CLN2, hits give low values 0.959 | S. cerevisiae deletion strains, locus YPR119W, strain clb2, hits give low values 0.975 | S. cerevisiae deletion strains, locus YPR141C, strain kar3, hits give low values 0.976 | S. cerevisiae deletion strains, locus YPR163C, strain tif3, hits give low values 0.978 | S. cerevisiae deletion strains, locus YPR167C, strain met16, hits give low values 0.974 | S. cerevisiae deletion strains, strain wtn01, hits give low values 0.99 | S. cerevisiae strains, strain wild type, hits give low values 0.993
